Experimental data as given in the supplement of paper PMC8728848.
The sample as a whole holds a higher share of the strongest signals than the screen did.

Assays:
Assay in all cases: glycan array binding signal (z-score within array); higher = stronger binding
Conditions in all cases: glycan notation: IUPAC condensed, linker removed; mutation: R186I
[1] = target: Fuc(a1-2)Gal(b1-3)GalNAc(b1-3)Gal
In short: (§1)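 Columns mapping to the same glycan were averaged after glycan names were converted to IUPAC-condensed notation. The data come from 3228 arrays in the Consortium for Functional Glycomics database, limited to those with an available protein sequence. Binding is reported as a within-array Z-score averaged across arrays of one protein sequence and across linkers.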

[2] = target: Fuc(a1-2)Gal(b1-3)GalNAc(b1-3)Gal(a1-4)Gal(b1-4)Glc
In short: as §1

[3] = target: Fuc(a1-2)Gal(b1-3)GlcNAc(b1-3)[Fuc(a1-3)[Gal(b1-4)]GlcNAc(b1-6)]Gal(b1-4)Glc
In short: as §1

[4] = target: Fuc(a1-2)Gal(b1-4)GlcNAc(b1-2)Man(a1-3)[Fuc(a1-2)Gal(b1-4)GlcNAc(b1-2)Man(a1-6)]Man(b1-4)GlcNAc(b1-4)GlcNAc
In short: as §1

[5] = target: Fuc(a1-2)[Gal(a1-3)]Gal(b1-3)GlcNAc(b1-2)Man(a1-3)[Fuc(a1-2)[Gal(a1-3)]Gal(b1-3)GlcNAc(b1-2)Man(a1-6)]Man(b1-4)GlcNAc(b1-4)GlcNAc
In short: as §1

[6] = target: Fuc(a1-2)[Gal(a1-3)]Gal(b1-4)GlcNAc(b1-2)Man(a1-3)[Fuc(a1-2)[Gal(a1-3)]Gal(b1-4)GlcNAc(b1-2)Man(a1-6)]Man(b1-4)GlcNAc(b1-4)GlcNAc
In short: as §1

[7] = target: Fuc(a1-2)[GalNAc(a1-3)]Gal(b1-3)GlcNAc(b1-2)Man(a1-3)[Fuc(a1-2)[GalNAc(a1-3)]Gal(b1-3)GlcNAc(b1-2)Man(a1-6)]Man(b1-4)GlcNAc(b1-4)GlcNAc
In short: as §1

[8] = target: Fuc(a1-2)[GalNAc(a1-3)]Gal(b1-4)GlcNAc(b1-2)Man(a1-3)[Fuc(a1-2)[GalNAc(a1-3)]Gal(b1-4)GlcNAc(b1-2)Man(a1-6)]Man(b1-4)GlcNAc(b1-4)GlcNAc
In short: as §1

[9] = target: Fuc(a1-2)[GalNAc(a1-3)]Gal(b1-4)GlcNAc(b1-3)Gal(b1-4)GlcNAc(b1-3)Gal(b1-4)GlcNAc
In short: as §1

[10] = target: Fuc(a1-3)[Gal3S(b1-4)]GlcNAc
In short: as §1

[11] = target: Fuc(a1-3)[Gal3S(b1-4)]GlcNAc6S
In short: as §1

Gal(a1-4)Gal(b1-4)GlcNAc = target: Gal(a1-4)Gal(b1-4)GlcNAc
In short: as §1

[12] = target: Gal(b1-3)Gal(b1-4)GlcNAc(b1-2)Man(a1-3)[Gal(b1-3)Gal(b1-4)GlcNAc(b1-2)Man(a1-6)]Man(b1-4)GlcNAc(b1-4)GlcNAc
In short: as §1

[13] = target: Gal(b1-3)GalNAc(a1-3)[Fuc(a1-2)]Gal(b1-4)GlcNAc
In short: as §1

[14] = target: Gal(b1-3)GlcNAc(b1-3)Gal(b1-4)GlcNAc
In short: as §1

[15] = target: Gal(b1-3)GlcNAc(b1-3)Gal(b1-4)[Fuc(a1-3)]GlcNAc(b1-6)[Gal(b1-3)GlcNAc(b1-3)]Gal(b1-4)Glc
In short: as §1

[16] = target: Gal(b1-3)GlcNAc(b1-6)Gal(b1-4)GlcNAc
In short: as §1

[17] = target: Gal(b1-3)[Fuc(a1-4)]GlcNAc(b1-2)Man(a1-3)[Gal(b1-3)[Fuc(a1-4)]GlcNAc(b1-2)Man(a1-6)]Man(b1-4)GlcNAc(b1-4)GlcNAc
In short: as §1

[18] = target: Gal(b1-3)[GlcNAc(b1-6)]GalNAc
In short: as §1

[19] = target: Gal(b1-4)GlcNAc(b1-3)Gal(b1-3)GlcNAc
In short: as §1

[20] = target: Gal(b1-4)GlcNAc(b1-3)[Gal(b1-4)GlcNAc(b1-6)]Gal(b1-4)GlcNAc
In short: as §1

Gal3S(b1-4)Glc = target: Gal3S(b1-4)Glc
In short: as §1

[21] = target: Gal3S(b1-4)[Fuc(a1-3)]Glc
In short: as §1

[22] = target: GalNAc(b1-3)Gal(a1-4)Gal(b1-4)GlcNAc(b1-3)Gal(b1-4)Glc
In short: as §1

Glc(a1-6)Glc(a1-6)Glc = target: Glc(a1-6)Glc(a1-6)Glc
In short: as §1

GlcNAc(b1-3)Man = target: GlcNAc(b1-3)Man
In short: as §1

[23] = target: Man(a1-2)Man(a1-3)[Man(a1-2)Man(a1-6)]Man(a1-6)[Man(a1-2)Man(a1-2)Man(a1-3)]Man
In short: as §1

Man(a1-6)Man = target: Man(a1-6)Man
In short: as §1

[24] = target: Neu5Ac(a2-3)Gal(b1-4)GlcNAc(b1-2)Man(a1-3)[GlcNAc(b1-2)Man(b1-4)GlcNAc(b1-2)Man(a1-6)]Man(b1-4)GlcNAc(b1-4)GlcNAc
In short: as §1

[25] = target: Neu5Ac(a2-3)Gal(b1-4)[Fuc(a1-3)]GlcNAc
In short: as §1

[26] = target: Neu5Ac(a2-6)Gal(b1-4)GlcNAc(b1-3)Gal(b1-4)GlcNAc(b1-3)Gal(b1-4)GlcNAc
In short: as §1

[27] = target: Neu5Ac9Ac(a2-6)Gal(b1-4)GlcNAc
In short: as §1

[28] = target: Neu5Gc(a2-3)Gal(b1-4)GlcNAc
In short: as §1

[29] = target: Neu5Gc(a2-3)Gal(b1-4)[Fuc(a1-3)]GlcNAc
In short: as §1

B1: Gal 3 (Homo sapiens), P17931 (protein)
chain: MADNFSLHDALSGSGNPNPQGWPGAWGNQPAGAGGYPGASYPGAYPGQAPPGAYPGQAPPGAYHGAPGAYPGAPAPGVYPGPPSGPGAYPSSGQPSAPGAYPATGPYGAPAGPLIVPYNLPLPGGVVPRMLITILGTVKPNANILDFQRGNDVAFHFNPRFNENNRRVIVCNTKLDNNWGREEIQSVFPFESGKPFKIQVLVEPDHFKVAVNDAHLLQYNHRVKKLNEISKLGISGDIDLTSASYTMI
glycan array binding signal (z-score) [1]: -0.188 | glycan array binding signal (z-score) [2]: -0.055 | glycan array binding signal (z-score) [3]: -0.187 | glycan array binding signal (z-score) [4]: 2.01 | glycan array binding signal (z-score) [5]: 5.08 | glycan array binding signal (z-score) [6]: 10.8 | glycan array binding signal (z-score) [7]: 3.39 | glycan array binding signal (z-score) [8]: 8.83 | glycan array binding signal (z-score) [9]: -0.113 | glycan array binding signal (z-score) [10]: -0.147 | glycan array binding signal (z-score) [11]: -0.154 | glycan array binding signal (z-score) (Gal(a1-4)Gal(b1-4)GlcNAc): -0.127 | glycan array binding signal (z-score) [12]: 11.1 | glycan array binding signal (z-score) [13]: -0.146 | glycan array binding signal (z-score) [14]: -0.166 | glycan array binding signal (z-score) [15]: -0.002 | glycan array binding signal (z-score) [16]: -0.173 | glycan array binding signal (z-score) [17]: -0.173 | glycan array binding signal (z-score) [18]: -0.128 | glycan array binding signal (z-score) [19]: 0.065 | glycan array binding signal (z-score) [20]: 0.077 | glycan array binding signal (z-score) (Gal3S(b1-4)Glc): -0.189 | glycan array binding signal (z-score) [21]: -0.171 | glycan array binding signal (z-score) [22]: 2.69 | glycan array binding signal (z-score) (Glc(a1-6)Glc(a1-6)Glc): -0.021 | glycan array binding signal (z-score) (GlcNAc(b1-3)Man): -0.189 | glycan array binding signal (z-score) [23]: -0.075 | glycan array binding signal (z-score) (Man(a1-6)Man): -0.185 | glycan array binding signal (z-score) [24]: -0.073 | glycan array binding signal (z-score) [25]: -0.164 | glycan array binding signal (z-score) [26]: -0.107 | glycan array binding signal (z-score) [27]: -0.185 | glycan array binding signal (z-score) [28]: -0.157 | glycan array binding signal (z-score) [29]: -0.165
